# Experimental data published in PubChem BioAssay (NCATS).
# “And” between values parts separate entries of the source, which are not always exact repeats. Equal values may be shown once. Results filed as inconclusive are left out. Entries that show only a call come without a potency. Values without a mark were called inactive. The source made the active and inactive calls. Calls come from the whole dose curve; as a rule, active = well fitted cell-killing curve with a large enough effect; inconclusive = small, poorly fitted or top-dose-only effect, or effect the other way; inactive = no such curve, though single readings can be large or run the other way.
# Columns and labels:
# [1] = Viability qHTS for spleen associated tyrosine kinase inhibitor (SYKi) naive MV4-11 cells (AID 1963823); note: nearly all actives have a fitted effect of over 40% in size
# Summary of the method: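 Viability of MV4-11 AML cells lacking prior SYK inhibitor exposure is scored by CellTiter-Glo luminescence following 72 hr compound incubation at 37 C, 5% CO2, seeded at 500 cells per well.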
# [2] = Viability qHTS for spleen associated tyrosine kinase inhibitor (SYKi) drug resistant MV4-11 cells (AID 1963824); note: nearly all actives have a fitted effect of over 35% in size
# Summary of the method: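 SYK inhibitor-resistant MV4-11 AML cells, 500 per well, added to predispensed compounds and incubated 72 hr at 37 C, 5% CO2. Viability measured by CellTiter-Glo luminescence after 10 min at room temperature.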
# Potency is the fitted concentration of half-maximal effect.
Structure (SMILES),Potency [1],Potency [2],viability (% of control) [1],"viability, % of control [2]"
CC(C)(C)[C@H](NC(=O)c1ccc(N)c(Cl)c1)C(=O)N1CCC[C@H]1C(=O)N[C@H](C#N)CC(=O)O,inactive,inactive,–,–
COC(=O)C1=CO[C@@H](O[C@@H]2O[C@H](CO)[C@@H](O)[C@H](O)[C@H]2O)[C@@H]2C(CO)=CC[C@H]12,inactive,inactive,–,–
CC1(C)CC2C(O)c3cocc3CC(C)(O)C2C1 (stereo unspecified),inactive,inactive,–,–
NC(=O)c1cccc2[nH]c(-c3ccc(C4CCCN4)cc3F)nc12 (stereo unspecified),13000 nM (active),16.4 µM (active),–,–
Cn1nccc1Nc1nccc(-c2ccn([C@H](CO)c3ccc(Cl)c(F)c3)c(=O)c2)n1,7310 nM (active),4.61 µM (active) and 6.61 µM (active),–,–
C=C1C(=O)OC2/C=C(\C)CC/C=C(\C)CC(OC(C)=O)C12 (stereo unspecified),2590 nM (active),2.59 µM (active),–,–
C=C1[C@@H]2CC[C@@]3(C)[C@H](c4ccoc4)OC(=O)C[C@]13O[C@H]1CC(=O)C(C)(C)[C@H](CC(=O)OC)[C@]12C,inactive,inactive,–,–
CCC(C)C(=O)Oc1cc(C)ccc1C1(COC(=O)C(C)C)CO1 (stereo unspecified),2860 nM (active),2.02 µM (active),–,–
C=C(C)C(=O)OC1CC2(C)OC(=CC2=O)C(=C)CC2OC(=O)C(=C)C12 (stereo unspecified),255 nM (active),0.36 µM (active),–,–
CC1=CC(=O)[C@]2(O[C@@H]3O[C@@H](C)[C@H](O)[C@@H](O)[C@H]3OC(=O)/C=C/c3ccccc3)C=CO[C@@H](O[C@@H]3O[C@H](CO)[C@@H](O)[C@H](O)[C@H]3O)[C@H]12,inactive,inactive,–,–
CC(C)c1cc(C(=O)N2CC[C@@H](NC(=O)C3CC3)C2)n[nH]1,inactive,inactive,–,–
CC1=C2C(=O)C=C(CO[C@@H]3O[C@H](CO)[C@@H](O)[C@H](O)[C@H]3O)[C@@H]2[C@H]2OC(=O)[C@H](C)[C@@H]2[C@@H](O)C1,inactive,inactive,–,–
O=C1NC(=O)C(c2c[nH]c3ccccc23)=C1c1c[nH]c2ccccc12,1860 nM (active),1.16 µM (active),–,–
CC[C@H](C)[C@@H]([C@@H](CC(=O)N1CCC[C@H]1[C@H](OC)[C@@H](C)C(=O)N[C@@H](Cc1ccccc1)c1nccs1)OC)N(C)C(=O)[C@@H](NC(=O)[C@H](C(C)C)N(C)C)C(C)C,inactive,inactive,–,–
CC1(C)CC[C@]2(C(=O)O)CC[C@]3(C)C(=CCC4[C@@]5(C)CC[C@H](O[C@@H]6O[C@H](C(=O)O)[C@@H](O[C@@H]7OC[C@@H](O)[C@H](O)[C@H]7O)[C@H](O)[C@H]6O)C(C)(C)C5CC[C@]43C)C2C1O (stereo partly specified),inactive,inactive,–,–
OCC1OC(Oc2cc(O)cc(/C=C/c3ccc(O)cc3)c2)C(O)C(O)C1O (stereo unspecified),inactive,inactive,–,–
CCC(C)C1NC(=O)C2CCCN2C(=O)C(NC(C)=O)C(C)OC(=O)C(Cc2ccc(OC)cc2)N(C)C(=O)C2CCCN2C(=O)C(C(C)C)NC1=O (stereo unspecified),inactive,inactive,–,–
C/C(=N\N=C(N)N)c1ccc(NC(=O)Nc2ccc(/C(C)=N/N=C(N)N)cc2)cc1,2060 nM (active),0.731 µM (active),–,–
CC(CCC1C(C(=O)O)=CC(=O)CC1(C)C)O[C@@H]1O[C@H](CO)[C@@H](O)[C@H](O)[C@H]1O (stereo partly specified),inactive,inactive,–,–
CC(C)C[C@@H]1NC(=O)[C@@H](Cc2ccccc2)NC(=O)C(CCCCCC(=O)C2CO2)NC(=O)[C@@H]2CCCCN2C1=O (stereo partly specified),25.2 nM (active),0.0126 µM (active),–,–
COC(=O)C1=COC(O[C@@H]2O[C@H](COC(=O)/C=C/c3ccc(O)cc3)[C@@H](O)[C@H](O)[C@H]2O)C2C(CO)=CCC12 (stereo partly specified),inactive,inactive,–,–
CC(=O)OC1C(CO)OC(O[C@H]2[C@H](OC(=O)[C@]34CCC(C)(C)C[C@H]3C3=CCC5[C@@]6(C)CC[C@H](O[C@@H]7O[C@H](C(=O)O)[C@@H](O)[C@H](O[C@@H]8OC[C@@H](O)[C@H](O)[C@H]8O)[C@H]7O[C@@H]7O[C@H](CO)[C@H](O)[C@H](O)[C@H]7O)[C@@](C)(C=O)C6CC[C@@]5(C)[C@]3(C)C[C@H]4O)O[C@H](C)[C@H](OC3OC(C)C(OC4OCC(O)C(O)C4O)C(O)C3O)[C@@H]2O)C(O)C1O (stereo partly specified),–,–,87.3% [at 9.25 µM],100% [at 9.25 µM]
COc1c2ccoc2nc2c(OC)c(O[C@@H]3O[C@@H](C)[C@H](O)[C@@H](O[C@@H]4O[C@H](CO)[C@@H](O)[C@H](O)[C@H]4O)[C@H]3OC(C)=O)ccc12,inactive,inactive,–,–
